Data on 17 compounds can be found in PubChem BioAssay (EPA / NIEHS).

Usually AC50 stands for the midpoint of the concentration-response curve, whichever way the signal moves.

Assay [1] can be described thus: CCTE_Mundy_HCI_iCellGluta_NOG_NeuronCount: CCTE's Neurite Outgrowth Assay in iCellGluta cells for Neuron Count, Mundy Lab (AID 2284340; active means hit-call score of the fitted dose curve at least 0.9, where 1 is the maximum;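 further: cells fixed about 48 h after compound addition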). In short, it runs like this: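 Neuron count read by automated high-content imaging of Hoechst 33342 and betaIII-tubulin/Alexa Fluor-488 labelling in human iPSC glutamatergic neurons. Activity fitted relative to DMSO.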
A short description of assay [2]: CCTE_Mundy_HCI_iCellGluta_NOG_NeuriteCount: CCTE's Neurite Outgrowth Assay in iCellGluta cells for Neurite Count, Mundy Lab (AID 2284342; active means hit-call score of the fitted dose curve at least 0.9, where 1 is the maximum;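 further: chemical exposure about 48 hours starting 2 hours after plating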).
Assay [3] can be described thus: Tanguay_ZF_120hpf_DP24: Oregon State University Tanguay Lab 24 Hour Post-fertilization zebrafish Assay for Delayed Development (AID 2284390). In short, it runs like this:
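Scored at 24 hpf as a binary present/absent call of delayed development by brightfield, with dead embryos not assessed. Embryos (5D wild type, chorion removed with pronase at 4 hpf) dosed statically from 6 hpf at 28 C in 0.64% DMSO.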

Assay [4] can be described thus: Tanguay_ZF_120hpf_CRAN: Oregon State University Tanguay Lab 120 Hour Post-fertilization zebrafish Assay for Craniofacial Malformation (AID 2284397). In short, it runs like this:
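Scoring of craniofacial malformation as a binary endpoint was done at 120 hpf by brightfield microscopy and was not done in dead embryos. Exposure was static, starting at 6 hpf, in dechorionated wild-type embryos held singly at 28C with 0.64% DMSO final.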

Assay [5] in a line: Tanguay_ZF_120hpf_AXIS: Oregon State University Tanguay Lab 120 Hour Post-fertilization zebrafish Assay for Axial Malformation (AID 2284398). In short, it runs like this: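 Scoring was binary (present or absent) for body-axis defects, judged by brightfield imaging at 120 hpf in surviving larvae. Exposure was static at 28C from 6 hpf in chorion-free 5D wild-type embryos, with 0.64% DMSO vehicle.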

A short description of assay [6]: Tanguay_ZF_120hpf_BRN: Oregon State University Tanguay Lab 120 Hour Post-fertilization zebrafish Assay for Brain Region Malformation (AID 2284402). In short, it runs like this: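 Binary brightfield scoring of brain malformation at 120 hpf in 5D wild-type larvae, chorion removed with pronase at 4 hpf. Static exposure began at 6 hpf, 28C, sealed plates, DMSO 0.64% (vol/vol) as vehicle baseline.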

Assay [7] can be described thus: Tanguay_ZF_120hpf_TCHR: Oregon State University Tanguay Lab 120 Hour Post-fertilization zebrafish Assay for Touch Responsive (AID 2284403). The procedure, abridged: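 Binary touch-response calls are made at 120 hpf in 5D wild-type zebrafish larvae. These larvae were dechorionated with pronase and exposed singly from 6 hpf in sealed, dark plates at 28 °C with 0.64% DMSO final; dead embryos are excluded.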

Assay [8] in a line: CCTE_Padilla_ZF_Score.Craniofacial: CCTE's 144 Hour Post-fertilization zebrafish Assay Score for Craniofacial Malformation, Padilla Lab (AID 2284405). The procedure, abridged: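 Craniofacial defects were scored at 6 dpf by two blinded observers using stereomicroscopy. Exposure of wild-type embryos began at 6–8 hpf in sealed wells of 10% Hanks' solution at 26C, with chemical removed by rinsing at 5 dpf.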

Assay [9] can be described thus: CCTE_Padilla_ZF_Score.Edema: CCTE's 144 Hour Post-fertilization zebrafish Assay Score for Edema Malformation, Padilla Lab (AID 2284406). In short, it runs like this:
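Edema scored at 6 dpf by two blinded observers under a stereo microscope, in single outbred wild-type larvae exposed from 6-8 hpf in sealed wells (Hanks', 26C, 14:10 h light) and chemical-free after a 5 dpf rinse.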

Assay [10] in a line: CCTE_Padilla_ZF_Score.Spine: CCTE's 144 Hour Post-fertilization zebrafish Assay Score for Spine Malformation, Padilla Lab (AID 2284407). In short, it runs like this:
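Spine malformation scored at 6 dpf by two independent blinded observers under stereomicroscope, after static sealed exposure from 6–8 hpf at 26C in Hanks' solution with rinse on 5 dpf. Positive-direction fit against DMSO control.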

The nature of assay [11]: CCTE_Padilla_ZF_Score.Swim_bladder: CCTE's 144 Hour Post-fertilization zebrafish Assay Score for Swim Bladder Malformation, Padilla Lab (AID 2284408). The procedure, abridged: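 Swim bladder inflation scored at 6 dpf by two blinded observers under a stereo microscope. Exposure ran from 6–8 hpf in sealed wells of 10% Hanks' at 26C, with rinsing at 5 dpf; DMSO served as baseline.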

For another assay, the system named is SERPINA7 (gene 6906). The assay can be described thus: CCTE_GLTED_hTBG: CCTE's human Thyroxine-binding Globulin (TBG) Inhibition Assay, Great Lakes Toxicology and Ecology Division (GLTED) Lab (AID 2284343; active means hit-call score of the fitted dose curve at least 0.9, where 1 is the maximum;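 further: active chemicals lower fluorescence versus DMSO baseline by displacing probe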). The procedure, abridged:
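Human thyroxine-binding globulin was exposed to each chemical for 2 hours, during which the ANSA probe could be displaced. Fluorescence was then measured at 380/475 nm, and loss of signal was analysed relative to DMSO.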

Assay [12] can be described thus: IUF_NPC1_cytotoxicity_72hr: Cytotoxicity Assessment at 72 hours in the Leibniz Research Institute for Environmental Medicine (IUF) Neural Progenitor Cell Proliferation Assay (NPC1) (AID 2284332; active means hit-call score of the fitted dose curve at least 0.9, where 1 is the maximum;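 further: rising LDH signal means more cytotoxicity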). The procedure, abridged: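 Membrane-integrity loss is scored from LDH released into the medium, detected as resorufin fluorescence, with activity fitted upward relative to baseline. Test material stays on human fetal-derived progenitor spheres for 72 h.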

Assay [13] in a line: TAMU_PeakParms_SingleDonor1434_Asystole: Texas A&M University (TAMU) 1.5-hr Human Induced Pluripotent Stem Cell (iPSC)-derived Cardiomyocytes Calcium (Ca+2) Flux Assay for Cardiotoxicity: Asystole (quiescence of beating) (AID 2284328; active means hit-call score of the fitted dose curve at least 0.9, where 1 is the maximum). The procedure, abridged:
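Average Ca2+-flux peak frequency (beats/s) was recorded in single-donor iPSC-derived cardiomyocytes after 90 min exposure (0.2–100 uM final, 0.5% DMSO). Asystole POD set as EC95 against DMSO, no preprocessing.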

Assay [14] in a line: VALA_TUBHUV_Agonist_TubuleLength: VALA Sciences human Umbilical Vein Endothelial Tubule Formation (TUBHUV) Agonism Assay (AID 2284337; active means hit-call score of the fitted dose curve at least 0.9, where 1 is the maximum). The procedure, abridged: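 Tubule length quantified by CD31 immunofluorescence imaging after fixation. HUVEC-HDF co-cultures (1:3) pre-grown 3 days with 10 ng/ml VEGF, then dosed 3 days in VEGF medium; 0.1 % DMSO vehicle baseline.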
Assay [15] in a line: VALA_TUBIPS_Agonist_CellCount: Viability Assessment in the VALA Sciences human iPS-derived Endothelial Tubule Formation (TUBIPS) Agonism Assay (AID 2284338; active means hit-call score of the fitted dose curve at least 0.9, where 1 is the maximum).
The test system of assay [16] is Brachyury (BRA) Protein Expression, Deisenroth Lab, TBXT (gene 6862). Kind of assay: CCTE_Deisenroth_DEVTOX-GLR_legacy_Bra: (Legacy) CCTE's DevTox GLR-Endo Assay Evaluation of Brachyury (BRA) Protein Expression, Deisenroth Lab (AID 2284329). The procedure, abridged:
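Percent Bra-positive cells, scored by high-content imaging against a threshold of 5x BMAD over the undifferentiated control median, with the 0.2% DMSO median subtracted. RUES2-GLR cultures were dosed twice at 24 h intervals across a 48 h differentiation, at 1 nM–200 uM in ten steps, with n=4 replicates.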

Assay [17] in a line: CCTE_Deisenroth_DEVTOX-GLR_legacy_CellCount: (Legacy) Viability Assessment in CCTE's DevTox GLR-Endo Assay, Deisenroth Lab (AID 2284331). The conditions noted are these: actives raise or lower the signal. The procedure, abridged:
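Human pluripotent RUES2-GLR cells differentiated 48 h with two 24-h-interval exposures, 10-point 1 nM–200 uM series, 0.2% DMSO. Fixed nuclei counted by high-content imaging (5 fields/well); bidirectional fit vs DMSO, n≥4.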

The test system of assay [18] is SRY-box transcription factor 17 (SOX17) Protein Expression, Deisenroth Lab, SOX17 (gene 64321). Kind of assay: CCTE_Deisenroth_DEVTOX-GLR_legacy_Sox17: (Legacy) CCTE's DevTox GLR-Endo Assay Evaluation of SRY-box transcription factor 17 (SOX17) Protein Expression, Deisenroth Lab (AID 2284341). The conditions noted are these: actives raise or lower the signal. The procedure, abridged:
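RUES2-GLR human pluripotent cells differentiated toward endoderm for 48 h, dosed twice at 24 h intervals (1 nM–200 uM, 10 points). Imaging gives % SOX17+ cells (intensity >5x BMAD above pluripotent control median); bidirectional fit versus 0.2% DMSO.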

The subject of assay [19] is SRY-box transcription factor 2 (SOX2) Protein Expression, Deisenroth Lab, SOX2 (gene 6657). The assay can be described thus: CCTE_Deisenroth_DEVTOX-GLR_legacy_Sox2: (Legacy) CCTE's DevTox GLR-Endo Assay Evaluation of SRY-box transcription factor 2 (SOX2) Protein Expression, Deisenroth Lab (AID 2284346). The procedure, abridged: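 Percent Sox2-positive cells was scored by high-content imaging of 5 fields per well. Positivity cutoff was 5x BMAD over the directed endoderm control, and the DMSO median was subtracted. Cells were RUES2-GLR, dosed twice at 24-h intervals over 48 h of differentiation (1 nM-200 uM).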

Inconclusive results are not listed. Calls of active or inactive are those of the source. How the source made its calls, unless noted: active means hit-call score of the fitted dose curve at least 0.9, where 1 is the maximum; inactive means score below 0.9.

Turning to `O=C(O)C(F)(F)OC(F)(F)C(F)(F)OC(F)(F)F`, the call in [1], in assay [2], in assay [3], in assay [4], in assay [5] and in assay [6] was inactive. Further, the compound was classed as inactive in [7], in [8], in [9], in assay [10] and in assay [11].
Turning to `O=S(=O)(F)C(F)(F)C(F)(F)C(F)(F)C(F)(F)C(F)(F)C(F)(F)C(F)(F)C(F)(F)F`, the compound was classed as inactive in assay [3], in assay [4], in assay [5], in assay [6], in assay [7] and in assay [8]. The compound was classed as inactive in [9], in assay [10] and in [11].
As for `OCC(F)(F)OC(F)(F)C(F)(F)OC(F)(F)C(F)(F)OC(F)(F)CO`, the AC50 with SERPINA7 (gene 6906) was 44.1 µM (active); in assay [3], 33.3 µM (active); in assay [4], 28.9 µM (active); in assay [5], 36.7 µM (active). The call in assay [6], in assay [7], in [8], in assay [9], in assay [10] and in assay [11] was inactive.
With `NC(=O)C(F)(F)C(F)(F)F`, the outcome in assay [3], in assay [4], in assay [5], in [6], in [7] and in assay [8] was inactive. The outcome in assay [9], in assay [10] and in [11] was inactive.
`O=C(O)C(F)(OC(F)(F)C(F)(F)C(F)(F)F)C(F)(F)F` (stereo not drawn): the result in assay [12], in assay [1], in [2], in [3], in [4] and in assay [5] was inactive. Besides, the result in assay [6], in [7], in [8], in assay [9], in assay [10] and in assay [11] was inactive.
For the compound `CC(O)C(F)(F)C(F)(F)F` (stereo not drawn), the compound was classed as inactive in [3], in assay [4], in assay [5], in [6], in assay [7] and in assay [8]. The outcome in [9], in assay [10] and in [11] was inactive.
For `CCOc1ccc(C(C)(C)COCc2cccc(Oc3ccccc3)c2)cc1`, the compound was called inactive (in [12]; in assay [1]; in assay [2]; with SERPINA7 (gene 6906)).
For the compound `C=CC(=O)OCC(F)(F)C(F)F`, the outcome in assay [2], in assay [4], in assay [6], in [7], in [8] and in [10] was inactive. In addition, the compound was classed as inactive in assay [11]. Further, the AC50 in assay [3] is 45.3 µM (active); in assay [5], 54.6 µM (active); in assay [9] it was 8.88 µM (active).
In the case of `CCCCc1ccc(O)cc1`, the AC50 with SERPINA7 (gene 6906) was 63 µM (active).
Take `CCC1(c2ccccc2)C(=O)N=C(O)NC1=O` (stereo not drawn): the result in assay [13] was inactive.
For the compound `O=[N+]([O-])c1ccc(Cl)c(Cl)c1`, the compound was classed as inactive in the assay with SERPINA7 (gene 6906).
On to `CCOP(=S)(OCC)SCSCC`, for which the result in [12], in assay [1] and in assay [2] was inactive. Further, in the assay on SERPINA7 (gene 6906), the AC50 is 24.7 µM (active).
As to `Cc1ccc(N)cc1N`, in assay [14], the AC50 is 7.57 µM (active). Moreover, the result in [15] was inactive.
Take `CCCCC(CC)COP(=O)(Oc1ccccc1)Oc1ccccc1` (stereo not drawn): the result in assay [13] was inactive. Besides, in the assay on SERPINA7 (gene 6906), the AC50 was 4.21 µM (active).
With `CCOP(=S)(Oc1ccc([N+](=O)[O-])cc1)c1ccccc1` (stereo not drawn), in the assay on SERPINA7 (gene 6906), the AC50 is 1.84 µM (active).
As for `O=P1(N(CCCl)CCCl)NCCCO1` (stereo not drawn), the result in assay [16], in [17], in assay [18] and in [19] was inactive.
For `O=P(Oc1ccccc1)(Oc1ccccc1)Oc1ccccc1`, the result in [13] and in assay [12] was inactive. In addition, the AC50 with SERPINA7 (gene 6906) is 3.18 µM (active).
